In PubChem BioAssay (NCATS):
Inconclusive results are not listed. Entries that show only a call come without a potency. The source made the active and inactive calls. Calls come from the whole dose curve; as a rule, active = well fitted inhibition curve with a large enough effect; inconclusive = small, poorly fitted or top-dose-only effect; inactive = flat fitted curve, though single readings scatter.

system: CP260; assay: qHTS profiling for inhibitors of Plasmodium falciparum proliferation (AID 504749); note: nearly all actives have a fitted effect of over 60% in size; conditions: P. falciparum in erythrocytes, SYBR Green DNA, 72 h; series mostly up to 28.7 µM
How it was run: (§1)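 Fluorescence of SYBR Green-bound parasite DNA, read at 485/535 nm, served as the growth measure. Infected erythrocytes were cultured with compound 72 h; artemisinin (0.29 uM) and DMSO wells defined the normalization range.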
Potency is the fitted concentration of half-maximal effect.

Structure (SMILES)	Potency
O=C(O)c1cc(O)c2c(c1)[C@H]([C@H]1c3cc(C(=O)O)cc(O)c3C(=O)c3c(O[C@@H]4OC(CO)C(O)C(O)C4O)cccc31)c1cccc(O[C@@H]3OC(CO)C(O)C(O)C3O)c1C2=O (stereo partly drawn)	inactive
CC(C)CN(C[C@@H](OP(=O)(O)O)[C@H](Cc1ccccc1)NC(=O)O[C@@H]1CCOC1)S(=O)(=O)c1ccc(N)cc1	inactive
CCC(C)n1ncn(-c2ccc(N3CCN(c4ccc(OCC5COC(Cn6cncn6)(c6ccc(Cl)cc6Cl)O5)cc4)CC3)cc2)c1=O (stereo not drawn)	6.31 µM (active)
CC(C)CN(C[C@@H](O)[C@H](Cc1ccccc1)NC(=O)O[C@H]1CCOC1)S(=O)(=O)c1ccc(N)cc1	inactive

system: CP262; assay: as above; conditions: P. falciparum in erythrocytes, SYBR Green DNA, 72 h; series mostly up to 28.7 µM
How it was run: as §1

Structure (SMILES)	Potency
O=C(O)c1cc(O)c2c(c1)[C@H]([C@H]1c3cc(C(=O)O)cc(O)c3C(=O)c3c(O[C@@H]4OC(CO)C(O)C(O)C4O)cccc31)c1cccc(O[C@@H]3OC(CO)C(O)C(O)C3O)c1C2=O (stereo partly drawn)	inactive
CC(C)CN(C[C@@H](OP(=O)(O)O)[C@H](Cc1ccccc1)NC(=O)O[C@@H]1CCOC1)S(=O)(=O)c1ccc(N)cc1	inactive
CCC(C)n1ncn(-c2ccc(N3CCN(c4ccc(OCC5COC(Cn6cncn6)(c6ccc(Cl)cc6Cl)O5)cc4)CC3)cc2)c1=O (stereo not drawn)	inactive
CC(C)CN(C[C@@H](O)[C@H](Cc1ccccc1)NC(=O)O[C@H]1CCOC1)S(=O)(=O)c1ccc(N)cc1	inactive
